Values joined by “and” are separate entries in the source; they are usually repeats but may differ in a detail not shown here. Equal entries are not always repeated. Records with an inconclusive call do not appear. Entries that show only a call come without a potency. Active and inactive are the calls of the source. Calls follow the shape of the dose curve; as a rule, active = well fitted cell-killing curve with a large enough effect in the repeat runs; inconclusive = weak or mixed curves, or effect the other way; inactive = no such curve, though single readings can be large or run the other way.
Potency is read from the fitted curve at half-maximal effect.

This test can be described thus: qHTS assay to identify small molecule antagonists of the thyroid receptor (TR) signaling pathway - cell viability counter screen (AID 743064). Also: nearly all actives have a fitted effect of over 50% in size. The settings on record: GH3.TRE-Luc viability, CellTiter-Fluor, 24 h; series mostly up to 70.3 µM. An excerpt: National Center for Advancing Translational Sciences [NCATS]
NIH Chemical Genomics Center [NCGC]
U.S. Environmental Protection Agency [EPA]
National Institutes of Environmental Health Sciences [NIEHS]
National Toxicology Program [NTP]
U.S. Food and Drug Administration [FDA]
Thyroid receptor (TR), a nuclear hormone receptor, plays an important role in development, proliferation, differentiation, metabolism, brain function, and cardiovascular system. […] To profile the Tox21 10K compound library in TR signaling, a cell-based GH3-TRE-Luc assay (GH3.TRE-Luc cell line, developed by the laboratory of Dr. Albertinka J. Murk, Wageningen University) was used to measure the inhibition of TR. GH3 (rat pituitary tumor) cells stably expressing a TR activity sensor consisting of two TR response elements and a luciferase reporter gene. The cytotoxicity of the Tox21 compound library against the GH3.TRE-Luc cell line was tested in parallel by measuring the cell viability using CellTiter-Fluor assay (Promega, Madison, WI) in the same wells.
Tox21 Assay Protocol Summary:
GH3.TRE-Luc cells were dispensed at 1500 cells/4 uL/well into 1536-well white solid bottom plates using a Multidrop Combi dispenser (Thermo Fisher Scientific Inc., Waltham, MA). After the assay plates were incubated at 37 C for 4 hours, 23 nL of library compound or DMSO controls was transferred to the assay plates by a pintool station (Kalypsys, San Diego, CA), followed by addition of 1 ul of T3 (1 nM, final concentration in the wells) to stimulate TR transactivation. The assay plates were incubated at 37 C for 23.5 h, and then 1 uL of CellTiter-Fluor reagent (Promega, Madision, WI) of measuring cytotoxicity was added to each well using a Bioraptr Flying Reagent Dispenser (FRD) workstation (Beckman Coulter, Indianapolis, IN, USA). The plates were incubated at 37C and 5% CO2 for additional 30 min, and fluorescence intensity was measured by a ViewLux plate reader (PerkinElmer, Shelton, CT).
On the technique in general: In qHTS, concentration-response curves come from the screen itself.
`COc1ccc(C(=O)c2cccc(O)c2)c(OC)c1`: the Potency result is “inactive”.

On to `CCn1cc(C(=O)O)c(=O)c2cc(F)c(N3CCNCC3)nc21`, for which the Potency result is “inactive”.

As to `O=C(Nc1ccccc1)Nc1ccccc1`, the Potency entry was “inactive”.

Take `CC(C)(CCl)c1ccccc1`: the Potency entry is “inactive”.

On to `O=C(N[C@@H](c1ccccc1)[C@@H]1CCCCN1)c1cccc(C(F)(F)F)c1Cl`, for which the Potency was 24.3 µM (active).

On to `C/C=C(\C)C(=O)OCCC(C)CCC=C(C)C` (stereo not given), for which the Potency entry is “inactive”.

As to `Cc1c(C(=O)NN2CCCCC2)nn(-c2ccc(Cl)cc2Cl)c1-c1ccc(Cl)cc1`, the Potency is 16.8 µM (active).

On to `CCCOCCOCCO`, for which the Potency entry is “inactive”.

Turning to `CCNC(=O)N1CCN(CCCC(c2ccc(F)cc2)c2ccc(F)cc2)CC1`, the Potency was 21.1 µM (active).

With `CCCCCCCCCOC(C)=O`, the Potency entry is “inactive”.

As to `O=[N+]([O-])c1cccc(S(=O)(=O)NCCNS(=O)(=O)c2cccc([N+](=O)[O-])c2)c1`, the Potency entry was “inactive”.

As to `CNC(=S)NC`, the Potency entry was “inactive”.

Consider `CN1CCN(c2c(F)cc3c(=O)c(C(=O)O)cn4c3c2OCN4C)CC1`, for which the Potency entry was “inactive”.

In the case of `Brc1cc(-c2ccc(Br)c(Br)c2Br)cc(Br)c1Br`, the Potency result was “inactive”.

As for `CO[Si](C)(OC)OC`, the Potency result was “inactive”.

Consider `Cc1cc(S(=O)(=O)O)ccc1N=Nc1c(O)ccc2ccccc12`, for which the Potency was 17.2 µM (active).

In the case of `c1cnc2c(n1)CCCC2`, the Potency result was “inactive”.

As for `O=C(O)c1cccc(O)c1`, the Potency entry is “inactive”.

For `Nc1ccc(S(=O)(=O)O)c(N)c1`, the Potency entry was “inactive”.

For `OCCSc1ccccc1`, the Potency result was “inactive”.

On to `CC(COc1ccc(C(C)(C)C)cc1)OS(=O)OCCCl` (stereo not given), for which the Potency entry is “inactive”.

On to `CCCCC(=O)O[C@]1(C(=O)CO)CC[C@H]2[C@@H]3CCC4=CC(=O)CC[C@]4(C)[C@H]3[C@@H](O)C[C@@]21C`, for which the Potency entry is “inactive”.

As for `OCC1CC=CCC1` (stereo not given), the Potency result is “inactive”.

In the case of `CCCCC/C(=C\c1ccccc1)CO`, the Potency was 48 µM (active).

Regarding `O=S(=O)(c1ccccc1)c1ccc(Cl)cc1`, the Potency result is “inactive”.

Turning to `COc1cc2ncnc(Nc3ccc(F)c(Cl)c3)c2cc1OCCCN1CCOCC1`, the Potency was 10.6 µM (active).

On to `C[Si](NC1CCCCC1)(NC1CCCCC1)NC1CCCCC1`, for which the Potency result is “inactive”.

Turning to `Cc1nc2ccccc2s1`, the Potency entry is “inactive”.

For `Cc1occc1C(=O)Nc1ccc(C(=O)N2CCC(F)(F)/C(=C\C(=O)N3CCC(N4CCCCC4)CC3)c3ccccc32)cc1`, the Potency was 17 µM (active).

As for `CC1=C(/C=C/C(C)=C\C=C\C(C)=C\C(=O)O)C(C)(C)CCC1`, the Potency result is “inactive”.

Take `O=C(CCCCCCC(=O)Nc1ccccc1)NO`: the Potency was 3.35 µM (active) and 2.11 µM (active).

As for `CC(=N\O)/C(C)=N/O`, the Potency result was “inactive”.

Consider `Oc1cc(O)c(Cl)cc1Cl`, for which the Potency entry is “inactive”.

For the molecule `O=C(CCCN1CCN(c2ccc(F)cc2)CC1)NC1c2ccccc2CSc2ccccc21` (stereo not given), the Potency was 10.6 µM (active).

`Cc1cnc(C)c(C)n1`: the Potency result is “inactive”.

Consider `Cc1cc(C(=C2C=CC(=Nc3ccc(S(=O)(=O)O)cc3S(=O)(=O)O)C=C2)c2ccc(Nc3ccc(S(=O)(=O)O)cc3)cc2)ccc1N`, for which the Potency entry is “inactive”.

As for `CC1=CC(=O)CC(C)(C)C1(O)/C=C/C(C)=C\C(=O)O` (stereo not given), the Potency entry is “inactive”.

On to `COCc1c(C(C)C)nc(C(C)C)c(/C=C/[C@@H](O)C[C@@H](O)CC(=O)O)c1-c1ccc(F)cc1`, for which the Potency result is “inactive”.

Take `O=C(/C=C/c1ccccc1)OCCCc1ccccc1`: the Potency entry was “inactive”.

In the case of `NC(=O)Nc1ccc(Cl)cc1`, the Potency result was “inactive”.
